Experimental data taken from PubChem BioAssay (EPA / NIEHS).
The source made the active and inactive calls. How the source made its calls: active means hit-call score of the fitted dose curve at least 0.9, where 1 is the maximum; inactive means score below 0.9.

Experiment: APR_HepG2_P-H2AX_1hr: Apredica 1-hour HepG2 Assay for H2AX Phosphorylation (AID 2282673)
Conditions: high-content imaging, actives raise or lower the signal
Procedure: APR_HepG2_1hr is a cell-based, multiplexed-readout assay that uses HepG2, a human liver cell line, with measurements taken at 1 hour after chemical dosing in a 384-well plate.APR_HepG2_P-H2AX_1hr is one of 10 assay component(s) measured or calculated from the APR_HepG2_1hr assay. It is designed to make measurements of dna content, a form of viability reporter, as detected with fluorescence intensity signals by HCS Fluorescent Imaging technology.Data from the assay component APR_HepG2_P-H2AX_1hr was analyzed into 1 assay endpoint. This assay endpoint, APR_HepG2_P-H2AX_1hr, was analyzed with bidirectional fitting relative to DMSO as the negative control and baseline of activity. Using a type of viability reporter, measures of protein for gain or loss-of-signal activity can be used to understand the signaling at the pathway-level as they relate to the gene . Furthermore, this assay endpoint can be referred to as a primary readout, because this assay has produced multiple assay endpoints where this one serves a signaling function. To generalize the intended target to other relatable targets, this assay endpoint is annotated to the dna binding intended target family, where the subfamily is cellular response to DNA damage stimulus.
Cells were treated with dimethyl sulfoxide (DMSO) as a solvent control at a final concentration of 0.5% v/v or with compounds in DMSO with a resulting final DMSO concentration of 0.5% v/v. Compound treatment was done at concentrations of 0.39, 0.78, 1.56, 3.12, 6.24, 12.5, 25, 50, 100, and 200 uM in duplicate on each plate. Cells were treated with compounds for 1, 24, or 72 hr. Carbonyl […] m-chloro-phenylhydrazone (CCCP) and taxol were used as positive controls for mitochondrial function and cytoskeletal stability, respectively; DMSO served as the negative control for this experiment. Cells were fixed by the direct addition of 50 uL formaldehyde in Hank's Balanced Salt Solution (HBSS) to a final concentration of 3.7%. After incubation in the fixation medium for 30 min at room temperature (293-298 K), cells were rinsed twice with HBSS and treated with cell permeabilization buffer (16 uL of 0.5% Triton X-100) for 10 min at room temperature (293-298 K) before labeling. For mitochondrial membrane potential and mitochondrial measurements, pre-fixed cells were incubated with 50 uL of MitoTracker Red CMXRos (Invitrogen) at a concentration of 250 nM for 30 min before fixation. In the remaining cases, post-fixed cells were labeled by incubation with a multiplexed mixture of primary antibodies in HBSS for 60 min at room temperature (293-298 K) to detect immunoreactivity of c-Jun (1:500), phospho-histone H3 (1:100), phospho-histone H2A.x (1:200), p53 (1:400), alpha-tubulin (1:200) and Hoechst 33342 (2 ug/mL). Cells were labeled for multiplexed imaging on two separate plates: a) Hoechst 33342, MitoTracker Red, phospho-histone H3, and alpha-tubulin, and b) Hoechst 33342, phospho-histone H2A.x, and c-Jun. A final rinse with HBSS (50 uL) was performed before analysis. The primary and secondary antibodies for the proteins were phospho-histone H3 (rabbit anti-phospho-histone H3 and FITC-donkey anti-rabbit IgG), phospho-histone H2A.x (mouse anti-phospho-histone H2A.x and FITC-donkey anti-mouse IgG), c-Jun (rabbit anti-phospho-c-Jun and Cy3-donkey anti-rabbit IgG), p53 (sheep anti-p53 and Cy5-donkey anti-sheep IgG), alpha-tubulin (mouse anti-alpha-tubulin and Cy5-donkey anti-mouse IgG). These antibodies are available as the CellCiphr HepG2 assay kit (Millipore).Digital images of each well were captured using a Cellomics ArrayScan VTI (Thermo Scientific Cellomics) (0.8 NA objective, 0.63x optical coupler, and XF-93 filter set) at 20x magnification. The images were acquired using the autofocus feature of the ArrayScan instrument, which entails the following steps. First, the camera focuses on channel 1 (Hoechst 33342), where nuclei are identified. Second, a Z offset of 1 um is used for capturing mitochondria (MitoTracker Red). […]

Compound | outcome | AC50
O=C(O)CCCOc1ccc(Cl)cc1Cl | inactive | 
CC1(c2ccc(Oc3ccccc3)cc2)OC(=O)N(Nc2ccccc2)C1=O (stereo not given) | inactive | 
ClC1C(Cl)C(Cl)C(Cl)C(Cl)C1Cl (stereo not given) | inactive | 
O=[N+]([O-])c1c(Cl)c(Cl)c(Cl)c(Cl)c1Cl | inactive | 
N#CN | inactive | 
COC(=O)c1ccccc1S(=O)(=O)NC(=O)Nc1nc(C)nc(OC)n1 | inactive | 
CCOCN(C(=O)CCl)c1c(C)cccc1CC | inactive | 
COP(=S)(OC)Oc1ccc(SC)c(C)c1 | inactive | 
COP(=O)(OC)OC=C(Cl)Cl | inactive | 
CC(C)(C)C(O)/C(=C\c1ccc(Cl)cc1Cl)n1cncn1 (stereo not given) | inactive | 
OCCOc1ccccc1 | inactive | 
CNC(=O)/C=C(\C)OP(=O)(OC)OC | inactive | 
COC(=O)c1ccccc1S(=O)(=O)NC(=O)N(C)c1nc(C)nc(OC)n1 | inactive | 
CC1(C)C(C=C(Cl)Cl)C1C(=O)OC(C#N)c1ccc(F)c(Oc2ccccc2)c1 (stereo not given) | inactive | 
[2H]C1([2H])[n+]2ccccc2-c2cccc[n+]2C1([2H])[2H] | inactive | 
C[C@H]1[C@H](c2ccc(Cl)cc2)SC(=O)N1C(=O)NC1CCCCC1 | inactive | 
CCCN(CCC)c1c([N+](=O)[O-])cc(C(F)(F)F)cc1[N+](=O)[O-] | inactive | 
O=C(O)COc1ccc(Cl)cc1Cl | inactive | 
COC(=O)c1ccccc1CS(=O)(=O)NC(=O)Nc1nc(OC)cc(OC)n1 | inactive | 
Cc1[nH]c(=O)n(C(C)(C)C)c(=O)c1Cl | inactive | 

Compound | outcome | AC50
Clc1ccccc1-c1nnc(-c2ccccc2Cl)nn1 | inactive | 
CCC(C)Nc1c([N+](=O)[O-])cc(C(C)(C)C)cc1[N+](=O)[O-] (stereo not given) | inactive | 
CC(C)OC(=O)Nc1cccc(Cl)c1 | inactive | 
CN1CSC(=S)N(C)C1 | inactive | 
CC(C)N(C(=O)COc1nnc(C(F)(F)F)s1)c1ccc(F)cc1 | inactive | 
Cc1cc(C)nc(NC(=O)NS(=O)(=O)c2ccccc2C(=O)OC2COC2)n1 | inactive | 
CC[C@H](C)[C@H]1O[C@]2(C=C[C@@H]1C)C[C@@H]1C[C@@H](C/C=C(\C)[C@@H](O[C@H]3C[C@H](OC)[C@@H](O[C@H]4C[C@H](OC)[C@@H](O)[C@H](C)O4)[C@H](C)O3)[C@@H](C)/C=C/C=C3\CO[C@@H]4[C@H](O)C(C)=C[C@@H](C(=O)O1)[C@]34O)O2 (tested in a mixture with another compound) |  | 22.5 µM (active)
CCOC1Oc2ccc(OS(C)(=O)=O)cc2C1(C)C (stereo not given) | inactive | 
Oc1ccc(Cl)cc1Cc1ccccc1 |  | 110 µM (active)
CNC(=O)Oc1ccccc1OC(C)C | inactive | 
CCS(=O)(=O)c1cccnc1S(=O)(=O)NC(=O)Nc1nc(OC)cc(OC)n1 | inactive | 
CCc1ccc(C(=O)NN(C(=O)c2cc(C)cc(C)c2)C(C)(C)C)cc1 | inactive | 
CNC(=O)Oc1cccc(N=CN(C)C)c1 | inactive | 
CCOc1nc(NC)nc(NC(=O)NS(=O)(=O)c2ccccc2C(=O)OC)n1 | inactive | 
O=C(O)C(F)(F)C(F)(F)C(F)(F)C(F)(F)C(F)(F)C(F)(F)C(F)(F)F | inactive | 
O=C(Nc1ccccc1)Nc1cnns1 | inactive | 
CCC(C)(NC(=O)c1cc(Cl)c(C)c(Cl)c1)C(=O)CCl (stereo not given) | inactive | 
CCC(C)(C)C(=O)OC1=C(c2ccc(Cl)cc2Cl)C(=O)OC12CCCCC2 | inactive | 
O=S(=O)(O)C(F)(F)C(F)(F)C(F)(F)C(F)(F)C(F)(F)C(F)(F)C(F)(F)C(F)(F)F | inactive | 
COc1nn(CSP(=S)(OC)OC)c(=O)s1 | inactive | 
